# Data published in PubChem BioAssay AID2315 (National Center for Advancing Translational Sciences (NCATS), 2010).
# In all, about 290,000 compounds went through this assay and about 27,000 (9.3%) were called active. No stated cut-off is given here; in the data, active means inhibition mostly above about 28% (no sharp cut-off); inactive means mostly below about 43%. What follows is part of a selection rich in actives, with near analogues and random picks from the rest.
# Assay: A qHTS for Small Molecule Inhibitors of Shiga Toxin; further: 0% is about no effect
# Settings: Vero cells, Shiga toxin protein synthesis inhibition reporter; at 38.7 µM, stronger effect = higher value
row,SMILES,inhibition
1,CSCCC(Nc1nc2ccccc2s1)C(=O)O (stereo unspecified),-3.96% (inactive)
2,O=C(c1cc2c(s1)CCC2)N1CCN(c2ccccc2)CC1,44.1% (inactive)
3,COc1ccc(N2CCN(C(=O)c3ccc(N4CCCCS4(=O)=O)cc3)CC2)cc1,3.75% (inactive)
4,CCOc1ccc(NC(=O)Nc2cc(C)ccc2OC)cc1,29.4% (active)
5,O=C(c1cn2ccccc2n1)N1CCc2c([nH]c3ccccc23)C1c1ccccn1 (stereo unspecified),13.1% (inactive)
6,CCC(CC)C(=O)Nc1c2c(nn1-c1ccc(C)cc1)CS(=O)(=O)C2,-8.79% (inactive)
7,Cc1c(N=Nc2ccc(N(C)C)cc2)c(=O)n(-c2ccccc2)n1C,55.4% (active)
8,Cc1ccc(/C=N/NC(=O)CSc2nc3ccccc3o2)cc1,83.9% (active)
9,O=S(=O)(NC1CCCCC1N1CCN(c2ccccc2F)CC1)c1ccccc1 (stereo unspecified),-13.8% (inactive)
10,O=C(Nc1cccc(NC(=O)c2ccco2)c1)c1cnccn1,7.98% (inactive)
11,COC(=O)c1ccccc1NC(=O)c1ccc(C#N)cc1,8.5% (inactive)
12,Cc1ccc(OCC(=O)NC(C)c2ccccc2)cc1C (stereo unspecified),-6.99% (inactive)
13,O=C(O)c1ccccc1C(=O)Nc1nc(-c2ccccc2)cs1,-11.1% (inactive)
14,C=CCNC(=S)N/N=C/c1ccc(C)s1,39.3% (active)
15,COC(=O)c1ccc2c(=O)n(CCN3CCOCC3)c(SCC(=O)Nc3cccc(OC)c3)nc2c1,-7.42% (inactive)
16,CC(C)c1ccc(NC(=O)Cn2ncc3ccccc32)cc1,74.2% (active)
17,CN(Cc1nc2ccc(F)cc2[nH]1)Cc1nc(CC2CC2)no1,48% (active)
18,O=C(Oc1ccc2c(c1)CCC2)N1CCOCC1,97.3% (active)
19,Cc1cccc(NC(=O)c2ccc3c(=O)n(CC4CCCO4)c(=S)[nH]c3c2)c1 (stereo unspecified),-1% (inactive)
20,CC1CCCCC1NC(=O)CCS(=O)(=O)c1ccc2c(c1)NC(=O)CO2 (stereo unspecified),49.7% (inactive)
21,CCOC(=O)c1cc(C)nc(S(C)(=O)=O)c1C#N,47.2% (inactive)
22,Cc1nc2nc(SCC(=O)Nc3cccc(F)c3)[nH]c2cc1Br,6.55% (inactive)
23,Cn1ncc(Br)c1C(=O)NCc1cccs1,20.7% (inactive)
24,O=C(CSc1nccc(=O)[nH]1)Nc1ccc(N2CCOCC2)c(Cl)c1,-5.56% (inactive)

row,SMILES,inhibition
1,CCn1ccnc1CNC(=O)CC1C(=O)NCCN1CCCc1ccccc1 (stereo unspecified),12.9% (inactive)
2,Cc1cc(C(C)(C)C)n2nc(C)c(-c3ccccc3)c2n1,-4.85% (inactive)
3,Cc1cnc(NC(=O)c2ccc(Cl)nc2)s1,109% (active)
4,O=C(CNC(=O)c1cccnc1)N/N=C/c1cc(Br)c(O)c(Br)c1,-3.98% (inactive)
5,CCSc1nnc(SCC(=O)NNC(=O)c2ccccc2F)s1,-24.4% (inactive)
6,O=C(c1ccc2c(c1)OCO2)N1CCOCC1,1.95% (inactive)
7,COCCn1c(N)c(NCc2ccccc2)c(=O)[nH]c1=O,-3.86% (inactive)
8,CC(Nc1nc(C(F)(F)F)nc2ccccc12)c1cccs1 (stereo unspecified),29.3% (inactive)
9,COC(=O)c1ccc2ccccc2c1OC1OC(CO)C(O)C(O)C1NC(C)=O (stereo unspecified),-11.3% (inactive)
10,Cc1ncc(CC(=O)n2cc(C(=O)c3cc(Cl)ccc3O)cn2)s1,8.82% (inactive)
11,Cc1nc2ccc(C(=O)N/N=C/c3ccc(O)cc3)cc2[nH]1,22.1% (inactive)
12,Cc1ccc(-c2cc(N)on2)cc1,108% (active)
13,O=C(N/N=C/c1cccc(Br)c1)c1ccc(N2CCCC2=O)cc1,18.7% (inactive)
14,COc1cc(Cl)c(C)cc1NC(=O)CN1CCCCCC1,14.2% (inactive)
15,COc1ccc(N(CC(=O)N2CCOCC2)S(=O)(=O)c2ccccc2)cc1Cl,-9.7% (inactive)
16,Cc1[nH]n(-c2ccccc2)c(=O)c1/C=N/NC(=O)c1ccoc1C,125% (active)
17,CN(CCC(=O)Nc1cc(S(=O)(=O)N(C)C)ccc1Cl)CC(=O)Nc1ccc(F)cc1,1.75% (inactive)
18,COc1ccc(Nc2nc(N)nc(CSC(=S)N3CCC(C)CC3)n2)cc1,76.8% (active)
19,Cc1cccc(N2CCN(C(=O)COCc3cc(-c4ccc5c(c4)OCO5)on3)CC2)c1C,-8.35% (inactive)
20,CC(=O)Oc1ccccc1C1=NN(C(C)=O)C(c2ccccc2)C1 (stereo unspecified),18.4% (inactive)
21,COc1ccc(/C=N/NC(=O)C2CC2)c(OC)c1OC,-1.72% (inactive)
22,CCOc1ccccc1CNS(=O)(=O)c1cc(-c2cc(C)no2)ccc1C,-5.31% (inactive)
23,Cc1nc2ccc(S(=O)(=O)N(C)CC(=O)NC(C)c3ccccc3)cc2s1 (stereo unspecified),-9.9% (inactive)
24,CC(C)(C)NC(=O)C(=O)NN=C1CCCCCCC1,60.6% (active)

row,SMILES,inhibition
1,Cc1cc(S(=O)(=O)NCc2ccccn2)c(Cl)cc1Cl,-4.73% (inactive)
2,CCC(C)NC(=O)c1c(N)n(/N=C/c2cccs2)c2nc3ccccc3nc12 (stereo unspecified),107% (active)
3,CC(C)n1c(NCc2c[nH]c3ccccc23)nc2ccccc21,8.94% (inactive)
4,COc1ccccc1C(=O)Nn1cnnc1,-6.2% (inactive)
5,O=C(OCC(=O)c1cccs1)c1ccc([N+](=O)[O-])o1,41.9% (inactive)
6,Cc1cc(N2CCCC2)n2nc(C)c(-c3ccccc3)c2n1,24.9% (inactive)
7,O=C(CCl)Nc1ccc(Sc2ccc(NC(=O)CCl)cc2)cc1,16% (inactive)
8,O=C(CN1C(=O)COc2ccccc21)NCCN1CCc2ccccc2C1,29.8% (inactive)
9,CC1CCN(CC(=O)Nc2nccs2)CC1,-4.28% (inactive)
10,O=Cc1c(NCCCN2CCCC2=O)c2ccccc2[nH]c1=O,7.22% (inactive)
11,CC(C)OCCCNC(=O)CN1C(=O)/C(=C/c2ccccc2F)Oc2ccccc21,-4.44% (inactive)
12,CC(NC(=O)c1cc(-c2ccccc2)on1)c1ccccc1 (stereo unspecified),0.984% (inactive)
13,CCOc1ccc(NC(=O)C/C(C)=N/NC(=O)Cc2cccs2)cc1,2.74% (inactive)
14,Cc1cc(-c2ccc(S(=O)(=O)N3CCc4ccccc4C3)s2)on1,-19.6% (inactive)
15,COc1ccc(CCN(C)C(=O)C23CC4CC(CC(Cl)(C4)C2)C3)cc1OC,-8.99% (inactive)
16,COc1ccc(-n2nc3c(N4CCC(C(=O)NCc5ccccc5)CC4)nnc(C)c3c2C)cc1,-7% (inactive)
17,CC(C)n1c(=O)c(C=Nc2ccc(Br)cc2)c(O)n(Cc2ccco2)c1=O,-2% (inactive)
18,Cc1ccc(CNC(=O)Cc2cn(C)c3ccccc23)cc1,12.6% (inactive)
19,CN1C(=O)[C@H]2[C@@H](C3CC3)N3C(=O)CN(Cc4ccccc4)C(=O)[C@@]3(C)[C@H]2C1=O,1.87% (inactive)
20,CCCCCOC(=O)NCCOC(=O)Nc1ccc(C(=O)OCC)cc1,-13.5% (inactive)
21,CCN1CCN(c2ccc(NC(=O)c3cnccn3)cc2)CC1,48.5% (active)
22,CCCCC(CCC(=O)Nc1ccc(C(=O)OCC)cc1)C(=O)O (stereo unspecified),-3.77% (inactive)
23,CC(C)C[C@H](NC(=O)C1CCC(CNC(=O)[C@@H]2CCCN2C(=O)OC(C)(C)C)CC1)C(=O)O (stereo partly specified),-6.01% (inactive)
24,CCOc1ncccc1C(=O)NCCc1ccc(OC)cc1,-6.94% (inactive)

row,SMILES,inhibition
1,CCOc1cc(/C=N/O)ccc1OCc1ccccc1F,40.7% (active)
2,CC1=C/C(=N\OS(=O)(=O)c2ccccc2)C=CC1=O,67.3% (active)
3,Cc1cc(C)nc(SCc2cn3c(C)cc(C)nc3n2)n1,2.5% (inactive)
4,CC(=O)Nc1ccc(C(=O)CSc2nc3ccc(C)cc3[nH]2)cc1,23.5% (inactive)
5,CS/C(=C\C(=O)c1ccco1)Nc1ccccc1Cl,53.1% (active)
6,Cc1ccc(C(=O)NCC(=O)NCc2cc(=O)n(C)c(=O)n2C)cc1,-10.2% (inactive)
7,COc1ccc(OCCCC(=O)NCCc2ccccc2)cc1,-4.42% (inactive)
8,Cc1cc(-n2nc(C)cc2C)n2nc(C)c(-c3ccccc3)c2n1,-5.33% (inactive)
9,Cc1cc(=O)oc2c3c(cc(OCC(=O)NCCC(=O)N[C@@H](C)C(=O)O)c12)OC(C)(C)CC3,-4.24% (inactive)
10,CC(C)C(=O)Nc1c(C(=O)c2ccc(F)cc2)oc2ccccc12,-3.91% (inactive)
11,CC(=O)NC(CC(=O)Nc1nccs1)c1ccccc1 (stereo unspecified),14.1% (inactive)
12,COc1cccc2cc(/C(C)=N/NC(=O)c3ccco3)oc12,32.4% (inactive)
13,COCCCNC(=O)c1ccc2c(c1)ncn2-c1ccccc1OC,41.9% (inactive)
14,O=C(Nc1cccc(-c2nc3ncccc3o2)c1)c1ccco1,1.9% (inactive)
15,CC1CCN(S(=O)(=O)c2ccc3c(ccn3CC(=O)O)c2)CC1,-22.5% (inactive)
16,O=C(Cc1ccc([N+](=O)[O-])cc1)Nc1ccc(C(=O)N2CCOCC2)cc1,7.91% (inactive)
17,O=C(CC(=O)N/N=C\c1ccc(F)cc1)NCCc1ccccc1,10.7% (inactive)
18,COc1ccc(C(=O)c2c(C)c(CCC#N)n3ccccc23)c(OC)c1,-12.7% (inactive)
19,COc1ccc(NC(=O)C2CCC(CNS(=O)(=O)c3csc(C(N)=O)c3)CC2)cc1OC (stereo unspecified),-12.8% (inactive)
20,CC(C)Cn1c(=O)c2ccccc2n2c(CCC(=O)NCc3ccccn3)nnc12,17.2% (inactive)
21,O=C(O)c1ccc(S(=O)(=O)N2CCOCC2)o1,-9.6% (inactive)
22,COc1cccc2sc(Nc3nc(C)c(C(C)=O)s3)nc12,29.8% (inactive)
23,O=C(Nc1ccccc1-c1nc2ccccc2[nH]c1=O)c1cccs1,-5.13% (inactive)
24,COCC1CCCN(C(=O)c2ccc3oc(C(C)C)nc3c2)C1 (stereo unspecified),13.8% (inactive)
